# Compound activity: PubChem BioAssay, National Center for Advancing Translational Sciences (NCATS)
# An excerpt weighted towards active compounds, which were near 19% of everything screened.
# DT40 TDP1 CPT – DT40-hTDP1 cell growth loss with CPT. chicken DT40 Tdp1-/-;hTDP1 cells + 20 nM CPT, ATP luminescence, 48 h. 420,000 compounds, 12% hits. Potency, µM (doses to about 46.2 µM), most hits filed as inhibitors; further: nearly all actives have a fitted effect of over 55% in size
#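 Cell growth measured by CellTiter-Glo luminescence after a minimum 48 h, 37 C compound exposure with 20 nM CPT in Tdp1-knockout DT40 cells stably expressing hTDP1, seeded 400/well; qHTS titration format.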
# TDP1 cell noCPT – qHTS for Inhibitors of human tyrosyl-DNA phosphodiesterase 1 (TDP1): qHTS in cells in absence of CPT | 420,000 compounds, 15% hits | DT40 Tdp1-/- hTDP1 cells, no CPT, ATP luminescence, 48 h | Potency, µM (series often up to 46.2 µM), actives largely listed as inhibitors; further: nearly all actives have a fitted effect of over 55% in size
#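 Seeded 400 DT40-hTDP1 cells/well (vehicle DMSO, no 20 nM CPT); pinned compounds; ≥48 hr at 37 °C; CellTiter-Glo luminescence as viability measure.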
# SW480 rereplic – inducers of DNA re-replication in SW480 colon cancer cells; SW480 DNA re-replication, Hoechst DNA content imaging, 48 h; Potency, µM (top dose mostly 46.1 µM), most hits filed as activators; 340,000 compounds, 1.8% hits; AID 624297; further: nearly all actives have a fitted effect of over 55% in size
#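 Per well, 250 cells were exposed to pinned compound for 48 hr. Nuclear DNA was visualised with Hoechst (40 min, 37 C) and total object intensity recorded by fluorescence scanning.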
# IL1B secr inh – blocks inflammasome-driven IL-1 beta release; THP-1 LPS/ATP IL-1B secretion, AlphaLISA, 16 h; active compounds read low; activity change, % at 57.5 µM; 360,000 compounds, 4.7% hits; AID 743279; in the data active means activity change below about -50%; inconclusive means mostly about -30% to -49%
#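 Secreted IL-1B measured by AlphaLISA bead assay after 16 h compound exposure of THP-1 cells; compounds (final up to 57.5 uM) added 1 h before LPS (250 ng/mL) and ATP (1.25 mM) stimulation; lower signal means less secretion.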
# MCF10A rereplic – DNA re-replication induction in MCF 10a cells; MCF 10A DNA re-replication, Hoechst nuclear intensity, 48 h; 350,000 compounds, 2.9% hits; AID 624296; Potency, µM (series often up to 46.1 µM), actives largely listed as activators; further: nearly all actives have a fitted effect of over 50% in size
# BCR signal inh – inhibitors of chronic active B-cell receptor signaling. 340,000 compounds, 0.05% hits. Potency, µM (series often up to 46.1 µM), usual class: inhibitors. AID 493014. ABC-DLBCL IkBa-CBG/CBR reporter, luminescence ratio, 4 h; active means well fitted inhibition curve with a large enough effect in the signal ratio, with a control signal flat, not every such curve was filed as active; inconclusive means small, poorly fitted or top-dose-only effect, or effect the other way, or a change in a side signal; the % refers to the signal ratio
#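 TMD8 human ABC-DLBCL cells with doxycycline-inducible IκBα–green luciferase fusion and unfused red luciferase, in 0.5% FBS medium; compounds up to 46 uM, 4 h at 37C. Green/red luminescence ratio, filter-overlap corrected, fitted to concentration-response curves.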
# Hits are given with their value; i = inactive; ? = inconclusive; nt = not tested or not shown. Unless noted, the call rests on the fitted dose curve; in most records, active means well fitted curve in the direction sought with a large enough effect; inconclusive means small, poorly fitted or top-dose-only effect, or another doubt; inactive means no such curve, though single readings can be large; an effect the other way counts as inactive or inconclusive.
SMILES,DT40 TDP1 CPT,TDP1 cell noCPT,SW480 rereplic,IL1B secr inh,MCF10A rereplic,BCR signal inh
CCc1ccc2oc(C(=O)NCC(c3ccc(OC)cc3)N3CCCCC3)c(C)c2c1 (configuration not stated),23µM,16µM,i,i,i,i
CCOC(=O)c1ccc2c(c1)N(Cc1cccc(C(F)(F)F)c1)C(=O)c1ccccc1S2(=O)=O,?,16µM,nt,nt,nt,nt
NNC(=O)c1cc(-c2cccs2)nc2ccccc12,?,?,?,i,?,?
COc1ccc(S(=O)(=O)N(C)C[C@H]2OCc3cn(nn3)CCCC(=O)N([C@@H](C)CO)C[C@@H]2C)cc1,i,i,nt,i,nt,nt
Cc1ccn2c(NC(=O)c3cccc(Cl)c3)c(-c3ccccc3)nc2c1,?,23µM,nt,nt,nt,nt
COc1cccc(N2CCN(S(=O)(=O)c3ccc4c(c3)N(C(C)=O)CCO4)CC2)c1,?,?,i,i,i,i
O=C(CN1C(=O)NC2(CCCCCC2)C1=O)c1ccc(OC(F)F)cc1OC(F)F,?,?,i,i,?,i
O=C(c1cccs1)N1C[C@@H](O)[C@H](n2cc(-c3ccc(F)cc3)nn2)C[C@@H]1c1ccccc1,18.4µM,16.4µM,nt,i,nt,nt
COCCn1c(=O)[nH]c2cc(C(=O)N3CCN(c4ccc(Cl)cc4)CC3)ccc2c1=O,5.8µM,6.5µM,i,i,?,i
Oc1ccc2ccccc2c1C=Nc1ccc(Cl)cn1,i,i,i,i,i,i
Cc1oc(S(=O)(=O)N2CCCCC2)cc1NC(=O)Nc1ccccc1,?,?,i,i,i,i
O=C(NC(Cc1ccccc1)C(=O)O)OCc1ccccc1 (configuration not stated),i,i,i,i,i,?
CC(C)C(=O)NC(c1ccco1)c1ccc2cccnc2c1O (configuration not stated),3.3µM,4.6µM,3.7µM,i,?,?
O=C(Nc1cccc2ccccc12)NC(Cc1ccccc1)C(=O)O (configuration not stated),i,i,i,i,i,i
COc1ccc(N(C(=O)Cc2cccs2)C(C(=O)NC2CCCC2)c2ccncc2)cc1 (configuration not stated),?,?,i,i,i,i
Cc1cc(Br)ccc1NCc1ccccn1,?,i,18µM,i,18µM,?
COc1ccc(OC)c(-n2c(C)ccc2-c2ccc(S(C)(=O)=O)cc2)c1,18µM,?,i,i,i,?
CCOC(=O)[C@]12CCC=C1N(Cc1ccc(Cl)cc1Cl)C(=O)[C@H](CC(=O)NCCCOC)C2,?,16µM,nt,i,nt,nt
COc1ccc(CCNC(=O)c2cc3c(=O)n4ccccc4nc3n(C3CCCCC3)c2=N)cc1OC,?,?,i,i,i,?
CCc1ccc(NS(=O)(=O)c2ccc(OC)c3ncccc23)cc1,?,i,i,i,i,i
O=C(NCCOc1nc(N2CCCCC2)nc(N2CCCCC2)n1)Nc1ccccc1,?,23.1µM,i,-63.3,i,i
COc1ccc(CNC(=O)[C@H](C)N2C(=O)N3CCc4c([nH]c5ccc(OC)cc45)[C@@]3(C)C2=O)cc1,?,?,i,i,?,i
COc1ccc(CC(=O)Nc2ccc(-c3noc(-c4ccc(Cl)cc4)n3)cc2)cc1,5.2µM,?,i,i,i,?
NC(c1csc(Nc2cnccn2)n1)C1CCCCC1 (configuration not stated),23µM,i,nt,i,nt,nt
CCOC(=O)C1=C(c2ccccc2)NC(N)=NC1c1ccc(OCc2ccc(C(=O)OC)cc2)cc1 (configuration not stated),?,13µM,?,-67,18µM,?
SMILES,DT40 TDP1 CPT,TDP1 cell noCPT,SW480 rereplic,IL1B secr inh,MCF10A rereplic,BCR signal inh
CN(C(=O)C1CCCO1)C1CCS(=O)(=O)C1 (configuration not stated),i,i,?,i,i,i
O=C(NCc1ccc(Cl)cc1)C1CCCN(c2ncnc3c2nc2n3CCCCC2)C1 (configuration not stated),?,?,i,i,?,i
COc1ccc(C(=O)CSC#N)cc1OC,3.26µM,2.91µM,?,?,?,?
Cc1ccccc1-c1nc2c3c(-c4ccccc4)c(-c4ccccc4)oc3ncn2n1,i,i,nt,nt,nt,nt
Cc1sc2nc(CSc3nnnn3-c3ccc(Cl)cc3)[nH]c(=O)c2c1C,?,16µM,?,i,?,i
Fc1ccccc1Cc1noc(CN2CCN(C/C=C/c3ccccc3)CC2)n1,18.4µM,18.4µM,i,i,?,i
CC1(C)Oc2ccc(C(=O)NNC(=O)Nc3ccccc3)cc2NC1=O,i,i,i,i,i,i
Cc1ccc(-c2nnc3ccccc3c2C(=O)Nc2cccc(C(F)(F)F)c2)cc1,i,i,nt,nt,nt,nt
CC(=O)c1ccc(NC(=O)CSc2nnc(-c3ccncc3)n2-c2ccccc2)cc1,i,i,nt,nt,nt,i
COC(=O)[C@]12CCCCC=C1N(Cc1ccc(Cl)cc1Cl)C(=O)[C@H](CC(=O)NCCC(C)C)C2,?,21µM,nt,?,nt,nt
CC(C)CC(COCc1cccc(C(F)(F)F)c1)N1CCN(C(=O)c2cccc(C(F)(F)F)c2)CCC1=O (configuration not stated),16.4µM,23.1µM,i,-66.7,?,i
C#CCN(C[C@@H]1[C@@H](OC(=O)Nc2cccs2)[C@@H](OC(=O)Nc2cccs2)Cn2c(=O)n(CCCCCC)c(=O)n21)S(=O)(=O)c1ccc(C)cc1,?,?,nt,i,nt,nt
CC(=O)N1c2ccccc2C(C)(c2ccccc2)CC1(C)C (configuration not stated),?,?,i,i,?,?
COc1ccc(CC(=O)OCC(=O)Nc2c(C)n(C)n(-c3ccccc3)c2=O)cc1OC,i,i,i,i,i,i
C/C(=N\NC(=O)c1cccs1)c1cccnc1,14.6µM,25.9µM,i,i,i,?
COc1ccc(-c2ccc3c(c2)S(=O)(=O)c2cccc(C(=O)NCCOc4ccccc4)c2C3=O)cc1OC,18µM,?,i,i,?,?
CCc1cc(-c2nnn(CCC3COCCO3)c2CC)ccc1-c1cn(Cc2ccccc2)nn1 (configuration not stated),16µM,21µM,nt,i,nt,nt
Cc1cccc(OCc2nc(-c3ccccn3)n[nH]2)c1,20.6µM,14.6µM,?,i,i,nt
O=C(NCc1ccc(F)cc1)C1CCN(S(=O)(=O)c2ccc(Br)s2)CC1,i,i,i,i,i,i
CC(=O)N(c1nnc(-c2cccc(C)c2)s1)C1CCCC1,i,i,i,i,i,?
